From PubChem
Pol iota inh – DNA polymerase iota (human) inhibition | Pol iota fluorescent replication assay, 10 min | Potency, µM (doses to about 115 µM), for inactives: at the highest dose activity, negative = inhibition, actives largely listed as inhibitors | actives 1% (n = 390,000) | AID 588590
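Pol iota at 10 nM preincubated 15 min with compounds at room temperature; reaction started with fluorescent substrate, 50 nM final. Fluorescence read kinetically at 0 and 10 min; buffer-only wells as negative control.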
Pol eta inh – blocks human DNA polymerase eta activity. Q9Y253. recombinant Pol eta, fluorescent DNA replication assay. Potency, µM (doses to about 114 µM), for inactives: at the highest dose activity change, negative = inhibition, actives largely listed as inhibitors. actives 1.2% (n = 390,000); further: on the % scale 0 is the no-effect control and ±100 the full control effect
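Pol eta (10 nM) was preincubated with compounds for 15 min at room temperature, after which fluorescent replication substrate (50 nM final) was added to start the reaction. Fluorescence was read kinetically at 0 and 10 min.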
Pol kappa inh – blocks human DNA polymerase kappa activity | Q9UBT6 | purified Pol kappa, fluorescent DNA synthesis assay, 10 min | Potency, µM (doses to about 107 µM), inactives show top-dose activity, negative = inhibition, hits mostly inhibitors | actives 0.53% (n = 400,000) | AID 588579; further: on the % scale 0 is the no-effect control and ±100 the full control effect
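Enzyme at 10 nM met test compounds for 15 min at room temperature. Substrate addition (50 nM final) began the reaction, which was monitored by fluorescence at 0 and 10 min.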
POLB inh – inhibitors of human DNA polymerase beta; actives 1.3% (n = 340,000); Potency, µM (doses to about 114 µM), for inactives: top-dose activity change, negative = inhibition, hits mostly inhibitors; P06746; Pol beta primer extension/strand displacement, fluorescence kinetic; AID 485314; further: on the % scale 0 is the no-effect control and ±100 the full control effect
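Homogeneous kinetic assay of primer extension and strand displacement by 10 nM Pol beta, preincubated 15 min at room temperature with compound before 50 nM substrate (final) was added. Read at 0 and 10 min; four-parameter Hill fit.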
WRN inhibitor – blocks human WRN helicase; Q14191; actives 0.46% (n = 360,000); AID 651768; WRN helicase unwinding, fluorescent forked duplex, kinetic; Potency, µM (highest dose often 114 µM), for the others: at the top dose activity change, negative = inhibition, most hits filed as inhibitors; further: on the % scale 0 is the no-effect control and ±100 the full control effect; nearly all actives have a fitted effect of over 55% in size
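Screening of the MLSMR collection measured strand separation of a quenched forked DNA duplex (100 nM) by 20 nM WRN with 2 mM ATP, all final. Compounds were preincubated with enzyme 15 min at room temperature.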
FEN1 inhibitor – human FEN1 inhibition; Potency, µM (top dose mostly 114 µM), for the others: top-dose activity change, negative = inhibition, most hits filed as inhibitors; actives 0.35% (n = 390,000); AID 588795; Recombinant FEN1 flap cleavage, fluorescence, 15 min; further: on the % scale 0 is the no-effect control and ±100 the full control effect; nearly all actives have a fitted effect of over 65% in size
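Nuclease activity of 10 nM FEN1 was measured after 15 min of room-temperature exposure to titrated compounds, by adding 50 nM flap substrate and reading plates at 0 and 15 min.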
The depositor's hits bear a star; ? = inconclusive; nt = no result given; [ ] = another dose, or the depositor's remark. In the library only some 2.4% were active in any assay of this set; here they are far more common. The call rests on the fitted dose curve; in most records, active means well fitted curve in the direction sought with a large enough effect; inconclusive means small, poorly fitted or top-dose-only effect, or another doubt; inactive means no such curve, though single readings can be large; an effect the other way counts as inactive or inconclusive. Potency means the concentration at half of the fitted maximal effect.

SMILES	Pol iota inh	Pol eta inh	Pol kappa inh	POLB inh	WRN inhibitor	FEN1 inhibitor
CCN(CCCNC(=O)c1cc2cc3ccc(OC)cc3nc2s1)c1ccccc1	79µM*	?	79µM*	11µM*	nt	6%
CN(C)S(=O)(=O)N(CC(=O)Nc1ccc(Br)cc1F)c1ccccc1	-19%	-5%	-15%	5%	nt	-1%
CCOc1ccc(OCC)c(NC(=O)c2cc(-c3cccs3)nc3ccccc23)c1	89µM*	-17%	?	2%	nt	20%
O=c1c2cc(NC(=S)N3CCCC3)ccc2nc2n1CCCCC2	28%	-10%	-8%	4%	-6%	1%
COc1cccc(CN2CCC(C(=O)Nc3ccc(-c4cccc(C)c4)cc3)CC2)c1O	42%	-7%	4%	-11%	16%	9%
O=c1cc(-c2ccccc2)oc2cc(O[C@@H]3O[C@H](CO)[C@@H](O)[C@H](O)[C@H]3O)c(O)c(O)c12	nt	nt	10µM*	nt	nt	nt
COc1cccc(OCCOc2ccc(/C=C3\C(=N)N4N=C(S(C)(=O)=O)SC4=NC3=O)cc2OC)c1	?	-16%	-31%	-29%	-22%	11%
O=C(Nc1cccc(-c2cn3cccnc3n2)c1)c1ccco1	3%	-5%	-4%	-12%	-3%	1%
COc1ccccc1Nc1nc(C)nc2c1oc1ccccc12	?	?	-14%	-20%	-1%[11.6 µM]	?
COC(=O)c1ccsc1NC(=O)c1cccc(OC)c1	89µM*	-25%	-5%	-1%	-5%	-18%
CCN1CCN(c2cc(C)c3cc(NC(=O)c4ccc(OC)c(OC)c4)ccc3n2)CC1	?	?	?	8.9µM*	-30%	?
Cc1cc(O)c(C(=O)/C=C/c2cccc([N+](=O)[O-])c2)c(=O)o1	40µM*	79µM*	?	?	-27%	-9%
COc1ccc(C(=O)N(Cc2ccco2)Cc2cccs2)c(OC)c1	13%	nt	-21%	nt	nt	1%
Cc1nnc(NC(=O)Cc2cccs2)s1	45µM*	?	?	35µM*	-16%[57.1 µM]	-6%
CCCCCCCCCC[n+]1ccc(/C=C/c2c[nH]c3ccccc23)cc1	4%	nt	-7%	nt	nt	89µM*
CCCN1C(=O)/C(=C/c2c(NCCCOC(C)C)nc3c(C)cccn3c2=O)SC1=S	-7%	-20%	-8%	-12%	?	-8%
O=[N+]([O-])c1ccc(O)c(C=Nc2ccc3c(c2)OCO3)c1	-9%	-16%	-11%	53%	-1%	-3%
CCn1c(CSc2nnc(-c3cccnc3)n2-c2ccccc2C)nc2cc(C(=O)O)ccc21	nt	nt	nt	3.5µM*	nt	nt
COCCNC(=S)Nc1ccc2nsnc2c1	20µM*	-6%	-13%	43%	-21%	3%
COc1ccc2c(COC(=O)c3ccc(C)c(S(=O)(=O)N4CCOCC4)c3)cc(=O)oc2c1	?	14µM*	-8%	nt	-22%	-1%
O=c1cc(-c2ccccc2O)oc2cc(O)ccc12	nt	nt	-6%[60.1 µM]	nt	nt	nt
CCn1c(=NC(=O)c2cccc(N3C(=O)CCC3=O)c2)sc2c(C)ccc(OC)c21	6%	-5%	-7%	34%	-9%	0%
O=C(/C=C/c1ccc([N+](=O)[O-])cc1)NCc1ccco1	2%	-13%	-15%	-17%	-26%[57.1 µM]	-7%
O=C(/C=C/c1ccc(F)cc1)c1cc(Br)ccc1O	59%	-19%	5%	8%	-29%	-1%
CSc1ccc(C(c2c(C(=O)O)[nH]c3ccccc23)c2c(C(=O)O)[nH]c3ccccc23)cc1	?	79µM*	?	-27%	-8%[11.6 µM]	-6%
